Many of the other results were omitted from the sample, so hits are more common in it than they were.
AmpC inh detg = qHTS Inhibitors of AmpC Beta-Lactamase (assay with detergent) | hit rate 0.041% among 370,000 | Potency, µM (highest dose often 114 µM), actives largely listed as inhibitors | AmpC hydrolysis of nitrocefin, absorbance 480 nm, 0.01% Triton | AID 485294, 2010; note: nearly all actives have a fitted effect of over 25% in size
Target sequence (P00811 whole entry, looked up): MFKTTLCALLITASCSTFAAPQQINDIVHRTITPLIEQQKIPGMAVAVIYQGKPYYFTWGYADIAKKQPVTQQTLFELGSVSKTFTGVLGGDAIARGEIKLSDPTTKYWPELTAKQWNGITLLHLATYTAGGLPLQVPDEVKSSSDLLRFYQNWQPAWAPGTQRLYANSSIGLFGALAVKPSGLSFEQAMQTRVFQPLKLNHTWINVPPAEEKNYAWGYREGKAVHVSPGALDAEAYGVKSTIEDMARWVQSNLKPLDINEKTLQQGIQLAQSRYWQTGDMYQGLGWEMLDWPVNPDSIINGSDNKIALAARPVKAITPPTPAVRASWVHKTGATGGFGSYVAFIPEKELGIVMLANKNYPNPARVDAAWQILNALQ
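AmpC (5.3 nM in the dispensed reagent) in 20 mM phosphate pH 7.0 with 0.01% (detergent screen) or 0.0001% Triton X-100 was preincubated with compounds for 15 min at room temperature. Nitrocefin was then added from an 800 uM solution, and hydrolysis was followed at 480 nm.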
Cycloheximide cs = Cycloheximide Counterscreen for Small Molecule Inhibitors of Shiga Toxin; max response, %; hit rate 12% among 300,000; cell reporter, cycloheximide protein synthesis inhibition counterscreen; AID 2314, 2010; in the data active = max response mostly above about 13%, no sharp cut-off; inactive = mostly below about 14%; note: read at 38.3 µM for the half of the compounds with a filed dose
Shiga toxin inh = A qHTS for Small Molecule Inhibitors of Shiga Toxin; inhibition, % at 38.7 µM; hit rate 9.2% among 290,000; Vero cells, Shiga toxin protein synthesis inhibition reporter; in the data active = inhibition mostly above about 28%, no sharp cut-off; inactive = mostly below about 43%
AMA1-RON2 inh = qHTS for Inhibitors of AMA1-RON; Towards Development of Antimalarial Drug Lead: Primary Screen. Potency, µM (doses to about 58.2 µM), usual class: inhibitors. hit rate 0.2% among 360,000. AlphaScreen AMA1-biotinylated RON2 peptide binding. AID 720542, 2013; note: nearly all actives have a fitted effect of over 45% in size
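AMA1 (3D7) with his tag at 25 nM final met compounds first, then biotinylated RON2 peptide at 25 nM; detection used donor plus acceptor beads, 10 µg/mL apiece, read by AlphaScreen after 30 min at room temperature.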
SARS PLP yeast = qHTS of Yeast-based Assay for SARS-CoV PLP | Potency, µM (top dose mostly 32.9 µM), usual class: activators | S. cerevisiae expressing SARS-CoV PLpro, growth rescue | hit rate 0.19% among 330,000 | AID 485353, 2010; calls by dose curve; note: nearly all actives have a fitted effect of over 55% in size
AmpC inh no detg = qHTS Inhibitors of AmpC Beta-Lactamase (assay without detergent). hit rate 0.52% among 330,000. Potency, µM (titrated, usually from 57.1 µM), most hits filed as inhibitors. AmpC nitrocefin hydrolysis, absorbance 480 nm, 0.0001% Triton. P00811; note: nearly all actives have a fitted effect of over 20% in size
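20 mM phosphate pH 7.0 + 0.01% (detergent screen) or 0.0001% Triton X-100; 5.3 nM AmpC reagent; cpd preinc 15 min RT; nitrocefin (800 uM stock) to start; A480 q20 s × 4 min; Activity was normalised to no-enzyme and no-compound control wells.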
Large screens that a line does not name were inactive. Unless noted, calls come from the whole dose curve; as a rule, active = well fitted curve in the direction sought with a large enough effect; inconclusive = small, poorly fitted or top-dose-only effect, or another doubt; inactive = no such curve, though single readings can be large; an effect the other way counts as inactive or inconclusive.

CC1CCC(NC(=O)CCC(=O)N2CC(C)Oc3ccccc32)CC1 (configuration not stated)	Cycloheximide cs 15
Cc1nc2scc(-c3ccccc3)c2c(=O)o1	none
O=C(COc1ccccc1F)N1c2ccccc2CCc2ccccc21	none
CSc1ccc(Cl)c(C(=O)Nc2ccc(Cl)cn2)c1	none
CCOC(=O)Cn1nc(C)cc1NC(=O)c1cc(OC)c(OC)c(OC)c1	none
Cc1cc(=O)n2nc(N3CCC(C(=O)NCc4ccccc4F)CC3)sc2n1	SARS PLP yeast 11µM
Cc1cc(=O)oc2cc(NC(=O)c3ccnn3C)ccc12	Cycloheximide cs 16.7
COc1cc2ccccc2cc1C(=O)N/N=C/c1cccnc1	none
Clc1ccc2nc(-c3ccc(Br)s3)cn2c1	AmpC inh detg inconclusive, Cycloheximide cs 22, Shiga toxin inh 41
CCOC(=O)C1=C(C)N=c2s/c(=C/c3ccco3)c(=O)n2C1c1cccc(OC)c1 (configuration not stated)	AmpC inh detg inconclusive, Cycloheximide cs 21, AMA1-RON2 inh inconclusive
CCOC(=O)[C@@H]1[C@H]2COc3cc(OC)ccc3[C@@H]2N2C(=O)N(c3ccc(Br)cc3)C(=O)[C@@]12C	none
C/C(=N\NC(=O)c1nn(C)cc1Br)c1cccc(NC(=O)C(C)(C)C)c1	Cycloheximide cs 32, Shiga toxin inh 98
Cc1ccc(-c2cc(C(=O)Nc3c(C#N)cnn3C)no2)cc1	Cycloheximide cs 14, Shiga toxin inh 56
O=C(CCC1CCCCC1)NCc1ccc(F)cc1	Cycloheximide cs 23, Shiga toxin inh active
Cc1cc(C)n(-c2nnc(NC34CC5CC(CC(C5)C3)C4)nn2)n1	Cycloheximide cs 37, Shiga toxin inh 21
CSc1ccc(N=Nc2c(C)[nH]n(C)c2=O)cc1	Cycloheximide cs 46, Shiga toxin inh 67, AMA1-RON2 inh 14µM
CCC(=O)n1nc(-c2ccc(Cl)cc2)nc1SC	Cycloheximide cs 31.7, Shiga toxin inh 68.0
CN(c1ccc(C(=O)Nc2ccccc2C(=O)N2CCCC2)cc1)S(C)(=O)=O	none (no result: SARS PLP yeast, AmpC inh no detg)
O=C(CSc1ncccn1)Nc1cccc2ccccc12	Cycloheximide cs 22
Cc1cccc(C)c1Cn1c(C)c(C(=O)NCc2ccccc2C(F)(F)F)sc1=O	none (no result: AmpC inh detg, Cycloheximide cs, Shiga toxin inh, SARS PLP yeast, AmpC inh no detg)
CC(=O)NC(CC(=O)NC1CCCCC1)c1ccccc1 (configuration not stated)	none
CCCn1c(SCC(=O)NCCc2ccccc2)nnc1-c1ccco1	none
C=CCN(C(=O)CC(NC(C)=O)c1ccccc1)c1nc(-c2ccc(S(C)(=O)=O)cc2)cs1 (configuration not stated)	Cycloheximide cs 31, Shiga toxin inh 79
Cc1cc(C)cc(N=Cc2ccc([N+](=O)[O-])s2)c1	none
CC1=CC(C)(C)Nc2ccc(OS(=O)(=O)c3ccc(C)cc3)cc21	Shiga toxin inh 40
CCSc1ncnc2c1sc1nc3c(cc12)COC(C)(C)C3	Cycloheximide cs 19
Nc1ccc(SCC(=O)Nc2cccc([N+](=O)[O-])c2)cc1	Cycloheximide cs 37.1
O=C(NCc1ccco1)c1ccc(-c2csnn2)cc1	none
COC(=O)CNC(=O)CSc1nnc(C)c(=O)[nH]1	none
CCCn1cc(NC(=O)c2cc(-c3ccccc3)on2)cn1	Cycloheximide cs 35, Shiga toxin inh 68
COC(=O)c1sccc1NC(=S)N1CCC(C)CC1	none
CC(=O)c1ccc(NC(=O)COCc2cc(-c3ccc(F)cc3)on2)cc1	none (no result: Cycloheximide cs, Shiga toxin inh, AMA1-RON2 inh, SARS PLP yeast, AmpC inh no detg)
C=CCc1c(C)nc2c(OC)cccc2c1Cl	Cycloheximide cs 14
O=C(NCc1ccc2c(c1)OCO2)c1nc(S(=O)(=O)Cc2ccccc2)ncc1Cl	Cycloheximide cs 27.1
COc1ccc2c(c1)C(=O)/C(=C/C=C/c1ccccc1)CC2	AmpC inh detg inconclusive, Cycloheximide cs 21, Shiga toxin inh active
CCC(=O)N1CCc2cc(Br)cc(S(=O)(=O)N3CCCC(C(=O)NCc4ccc(C)cc4)C3)c21 (configuration not stated)	none (no result: Cycloheximide cs, Shiga toxin inh, AMA1-RON2 inh, SARS PLP yeast, AmpC inh no detg)
O=C(COC(=O)C1C2CC3OC(=O)C1C3C2)Nc1ccccc1 (configuration not stated)	Cycloheximide cs 16
Cc1cc(O)c(/C=N/Nc2ccc(Cl)cc2)c(=O)o1	AmpC inh detg inconclusive
CC(C)n1c(N2CCN(C(=O)Nc3ccc(F)cc3F)CC2)nc2ccccc21	none
COc1cc(CN2CCCCC2C(=O)Nc2ccc(Oc3ccccc3)nc2)ccc1O (configuration not stated)	Cycloheximide cs 55, Shiga toxin inh 81
C[C@H](O)[C@@H]1CN2CCc3c([nH]c4ccccc34)[C@@H]2C[C@@H]1N(C)C(=O)OCc1ccccc1	none (no result: AmpC inh detg, Cycloheximide cs, Shiga toxin inh, SARS PLP yeast, AmpC inh no detg)
CN1CCc2c(sc3c2C(=O)NC(/C=C/c2ccco2)N3)C1 (configuration not stated)	none (no result: AmpC inh detg, Cycloheximide cs, Shiga toxin inh, SARS PLP yeast, AmpC inh no detg)
Cc1oc(-c2ccc3c(c2)OCCO3)cc1C(=O)NCC(=O)O	none
CC1CC(C)CN(S(=O)(=O)c2ccc(C(=O)Nc3nnc(C4CC4)o3)cc2)C1 (configuration not stated)	none
N#C/C(=C\c1ccccc1[N+](=O)[O-])c1nc(C2CC2)cs1	AmpC inh detg inconclusive, Cycloheximide cs 57, Shiga toxin inh 58, AMA1-RON2 inh inconclusive
O=C(NCc1ccc2c(c1)OCO2)c1nc(S(=O)(=O)Cc2ccccc2F)ncc1Cl	Cycloheximide cs 25.7
O=C(NC1CCCC1)C1C(c2ccc(C(F)(F)F)cc2)=Nc2ccccc2N1C(=O)c1ccco1 (configuration not stated)	none (no result: AmpC inh detg, Cycloheximide cs, Shiga toxin inh, SARS PLP yeast, AmpC inh no detg)
CCCCCCCCC/C(=N\O)c1ccccn1	Cycloheximide cs 24, Shiga toxin inh 83
CCOc1ccc(-c2nc(CSCC(=O)N3CCN(C(=O)c4ccco4)CC3)c(C)o2)cc1	AmpC inh detg inconclusive, Cycloheximide cs 25, Shiga toxin inh 94
COC(=O)CSC(C(=O)Nc1ccc(C)c(C)c1)c1ccccc1 (configuration not stated)	Shiga toxin inh 44
CC12COC3(C(=O)Nc4ccc5ccccc5c4)CC1CCC32C (configuration not stated)	Cycloheximide cs 35, Shiga toxin inh 122
CC(C)CCSc1nc2ccccc2[nH]1	Cycloheximide cs 52, Shiga toxin inh 102
Cn1c(=O)c2c(nc(CN3CCN(c4ccc(F)cc4)CC3)n2CCN2CCOCC2)n(C)c1=O	none
C(=N\Nc1nc2ccccc2[nH]1)/c1ccccc1	Cycloheximide cs 49, Shiga toxin inh 76
COc1ccc(C(=O)Nn2cnc3ccccc3c2=O)cc1[N+](=O)[O-]	AmpC inh detg inconclusive
Cc1ccc(NC(=O)Cn2c(=O)n(Cc3nc(C)no3)c(=O)c3cc4c(cc32)OCO4)c(Cl)c1	none (no result: Cycloheximide cs, Shiga toxin inh, AMA1-RON2 inh, SARS PLP yeast, AmpC inh no detg)
C=CCNC(=O)/C=C/c1c(F)cccc1Cl	Cycloheximide cs 29, Shiga toxin inh 57
O=C(Nc1ccc(-c2cn3ccsc3n2)cc1)C1CCCC1	Cycloheximide cs 32
O=C(O)c1ccc(OS(=O)(=O)c2ccc(Cl)s2)cc1	none (no result: Cycloheximide cs, Shiga toxin inh)
COc1ccnc(Oc2cc(Cl)cc(Cl)c2)c1C#N	none
Clc1ccccc1OCCCCn1ccnc1	none
CC(=O)c1cc(F)c(N2CCN(C(=O)c3ccco3)CC2)cc1C	AmpC inh detg inconclusive, Cycloheximide cs 31

Compound activity as filed in PubChem.
